Drawing on PubChem BioAssay (NCATS), this text covers Potency, outcome and remaining parasite growth % (stronger effect = lower value) for 7 compounds.

Assay [1] concerns the target Luciferin 4-monooxygenase (Photinus pyralis) (UniProt P08659). Nature of the assay: Biochemical firefly luciferase enzyme assay for NPC (AID 624030).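 Note: purified P. pyralis luciferase at 10 nM with luciferin and ATP substrate; 0% = DMSO and -100% = full luciferase inhibition by PTC124 control; nearly all actives have a fitted effect of over 70% in size.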 In short, it runs like this:
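Purified P. pyralis luciferase at 10 nM in 50 mM Tris Acetate (final), luminescence read within 5 minutes of enzyme addition to compounds. Activity normalised to PTC124 versus DMSO; concentration-response curves classed by r2, magnitude and activity.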

Assay [2] can be described thus: S16 Schwann cell viability assay (CellTiter-Glo assay) (AID 624031).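 Note: cellular ATP luminescence as a viability measure; plate controls were DMSO-treated cells for no effect and cell-free wells for full effect; nearly all actives have a fitted effect of over 70% in size.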 In short, it runs like this: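 Native S16 rat Schwann cells in DMEM/10% FBS without phenol red were incubated overnight, then exposed to compounds for 24 h at 37 °C/5% CO2. Viability was read as ATP luminescence (CellTiter-Glo), normalized to no-cell wells and DMSO (0%).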
Background: Cellular ATP, detected with luciferase, serves as a proxy for viable cell number.

Assay [3] can be described thus: S16 Schwann cell PMP22 intronic element firefly luciferase assay (AID 624032).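 Note: plate controls were DMSO for no effect and PTC124 positive control mean for full effect; nearly all actives have a fitted effect of over 30% in size.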 In short, it runs like this:
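Rat S16 Schwann cells stably carrying firefly luciferase driven by a PMP22 intronic element, in 10% FBS, treated 24 h at 37 C. ONE-Glo luminescence normalized to PTC124 control and DMSO (0%); curves classed by r2, magnitude and activity.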

Assay [4] can be described thus: S16 Schwann cell PMP22 intronic element beta-lactamase assay (AID 624044; calls by dose curve;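 note: 0% = DMSO and -100% = potassium clavulanate positive control; nearly all actives have a fitted effect of over 15% in size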). An outline of the steps:
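Rat S16 Schwann cells with beta-Lac driven by a PMP22 intronic element, compound-treated 24 h at 37 °C. LiveBLAzer FRET B/G read: 460 nm normalized to potassium clavulanate vs DMSO; 535 nm FRET as viability; concentration-effect curves classified.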

The next assay deals with AA1029. Briefly: qHTS profiling for inhibitors of Plasmodium falciparum proliferation (AID 504749).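 Note: 0% = DMSO vehicle and full inhibition = artemisinin control; nearly all actives have a fitted effect of over 60% in size.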 The conditions noted are these: P. falciparum in erythrocytes, SYBR Green DNA, 72 h; series mostly up to 28.7 µM. In short, it runs like this: (§1)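 P. falciparum-infected erythrocytes (0.3% parasitemia, 2.5% hematocrit) incubated with compound 72 h at 37 C, 5% CO2. Parasite DNA detected by SYBR Green after lysis, overnight at room temperature; normalised to 0.29 uM artemisinin and DMSO.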
(In qHTS, concentration-response curves come from the screen itself.)

The next assay has as its system CP192. Described as above. The conditions noted are these: P. falciparum in erythrocytes, SYBR Green DNA, 72 h; series mostly up to 28.7 µM. In short, it runs like this: as §1
The test system of the next assay is CP211. Described as above. The conditions noted are these: P. falciparum in erythrocytes, SYBR Green DNA, 72 h; series mostly up to 28.7 µM. An outline of the steps:
as §1

The next assay relates to CP260. The description is as above. The conditions noted are these: P. falciparum in erythrocytes, SYBR Green DNA, 72 h; series mostly up to 28.7 µM. In short, it runs like this:
as §1

Another assay concerns CP297. The description is as above. The conditions noted are these: P. falciparum in erythrocytes, SYBR Green DNA, 72 h; series mostly up to 28.7 µM. An outline of the steps: as §1
For a further assay, the system named is CP315. The description is as above. Particulars: P. falciparum in erythrocytes, SYBR Green DNA, 72 h; series mostly up to 28.7 µM. An outline of the steps:
as §1

For the next assay, the system named is FAB9. Described as above. The conditions noted are these: P. falciparum in erythrocytes, SYBR Green DNA, 72 h; series mostly up to 28.7 µM. An outline of the steps: as §1
The subject of a further assay is ICS. Described as above. Particulars: P. falciparum in erythrocytes, SYBR Green DNA, 72 h; series mostly up to 28.7 µM. An outline of the steps:
as §1

In the next assay the test system is JCK. The description is as above. Particulars: P. falciparum in erythrocytes, SYBR Green DNA, 72 h; series mostly up to 28.7 µM. An outline of the steps:
as §1

The test system of another assay is N140. The assay is described as above. Particulars: P. falciparum in erythrocytes, SYBR Green DNA, 72 h; series mostly up to 28.7 µM. An outline of the steps:
as §1

Another assay concerns PC15. Described as above. Particulars: P. falciparum in erythrocytes, SYBR Green DNA, 72 h; series mostly up to 28.7 µM. An outline of the steps:
as §1

The next assay concerns TAB165. The description is as above. The conditions noted are these: P. falciparum in erythrocytes, SYBR Green DNA, 72 h; series mostly up to 28.7 µM. An outline of the steps: as §1
A short description of assay [5]: qHTS profiling for inhibitors of Plasmodium falciparum (3D7) proliferation (AID 743322; call rule not given here;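 note: infected erythrocytes exposed to compound for 72 h before lysis; 100% = DMSO vehicle wells and 0% = 0.29 µM artemisinin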). The conditions noted are these: P. falciparum 3D7 proliferation; at 28.7 µM (top of the series). In short, it runs like this:
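Erythrocytes infected with P. falciparum (0.3% parasitemia, 2.5% hematocrit) incubated with compounds 72 h at 37 C, 5% CO2. Lysis with saponin/Triton buffer containing SYBR Green I, overnight at room temperature in the dark; DNA fluorescence (485/535 nm) normalised to 0.29 uM artemisinin and DMSO.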

The target of assay [6] is Rap guanine nucleotide exchange factor 3 (Homo sapiens) (UniProt O95398). Briefly: Confirmatory qHTS for agonist of cAMP-regulated guanine nucleotide exchange factor 3 (EPAC1) (AID 1645881).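 Note: EPAC1 catalysed release of BODIPY-GDP from Rap1B seen as fluorescence loss; 100% = effect of cAMP agonist control; nearly all actives have a fitted effect of over 75% in size.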
Sequence of Rap guanine nucleotide exchange factor 3 (Homo sapiens) (O95398 whole entry, looked up): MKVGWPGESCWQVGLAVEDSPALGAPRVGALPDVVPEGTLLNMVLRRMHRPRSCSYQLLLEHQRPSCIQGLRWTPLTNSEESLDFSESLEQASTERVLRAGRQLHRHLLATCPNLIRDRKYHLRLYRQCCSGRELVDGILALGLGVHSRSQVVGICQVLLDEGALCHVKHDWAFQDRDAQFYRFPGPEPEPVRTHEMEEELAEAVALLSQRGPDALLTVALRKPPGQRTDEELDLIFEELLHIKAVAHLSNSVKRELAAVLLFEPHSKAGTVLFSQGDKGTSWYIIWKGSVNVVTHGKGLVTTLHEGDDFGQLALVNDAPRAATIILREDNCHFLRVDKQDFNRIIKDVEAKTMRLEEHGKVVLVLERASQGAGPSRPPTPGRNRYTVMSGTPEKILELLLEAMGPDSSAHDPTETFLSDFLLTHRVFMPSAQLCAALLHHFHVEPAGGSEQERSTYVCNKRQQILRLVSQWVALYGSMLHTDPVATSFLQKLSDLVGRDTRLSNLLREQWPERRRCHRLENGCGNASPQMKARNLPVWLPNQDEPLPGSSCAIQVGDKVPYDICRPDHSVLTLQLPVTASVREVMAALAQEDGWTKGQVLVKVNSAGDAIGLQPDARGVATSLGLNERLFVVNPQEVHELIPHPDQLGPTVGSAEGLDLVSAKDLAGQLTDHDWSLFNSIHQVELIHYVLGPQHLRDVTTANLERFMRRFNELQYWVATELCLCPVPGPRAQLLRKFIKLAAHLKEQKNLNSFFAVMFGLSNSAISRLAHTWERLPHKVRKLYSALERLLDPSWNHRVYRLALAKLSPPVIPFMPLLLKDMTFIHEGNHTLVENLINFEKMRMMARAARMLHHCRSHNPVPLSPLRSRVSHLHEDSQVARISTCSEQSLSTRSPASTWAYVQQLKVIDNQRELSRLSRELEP
Assay [7] deals with Rap guanine nucleotide exchange factor 4 (Homo sapiens) (UniProt Q8WZA2). Nature of the assay: Confirmatory qHTS for agonist of cAMP-regulated guanine nucleotide exchange factor 4 (EPAC2) (AID 1645884).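 Note: nucleotide exchange releases bodipy-GDP from Rap1 and this lowers its fluorescence; % is set by controls: 0 for no effect and ±100 for the full control effect; nearly all actives have a fitted effect of over 65% in size.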
Sequence of Rap guanine nucleotide exchange factor 4 (Homo sapiens) (Q8WZA2 whole entry, looked up): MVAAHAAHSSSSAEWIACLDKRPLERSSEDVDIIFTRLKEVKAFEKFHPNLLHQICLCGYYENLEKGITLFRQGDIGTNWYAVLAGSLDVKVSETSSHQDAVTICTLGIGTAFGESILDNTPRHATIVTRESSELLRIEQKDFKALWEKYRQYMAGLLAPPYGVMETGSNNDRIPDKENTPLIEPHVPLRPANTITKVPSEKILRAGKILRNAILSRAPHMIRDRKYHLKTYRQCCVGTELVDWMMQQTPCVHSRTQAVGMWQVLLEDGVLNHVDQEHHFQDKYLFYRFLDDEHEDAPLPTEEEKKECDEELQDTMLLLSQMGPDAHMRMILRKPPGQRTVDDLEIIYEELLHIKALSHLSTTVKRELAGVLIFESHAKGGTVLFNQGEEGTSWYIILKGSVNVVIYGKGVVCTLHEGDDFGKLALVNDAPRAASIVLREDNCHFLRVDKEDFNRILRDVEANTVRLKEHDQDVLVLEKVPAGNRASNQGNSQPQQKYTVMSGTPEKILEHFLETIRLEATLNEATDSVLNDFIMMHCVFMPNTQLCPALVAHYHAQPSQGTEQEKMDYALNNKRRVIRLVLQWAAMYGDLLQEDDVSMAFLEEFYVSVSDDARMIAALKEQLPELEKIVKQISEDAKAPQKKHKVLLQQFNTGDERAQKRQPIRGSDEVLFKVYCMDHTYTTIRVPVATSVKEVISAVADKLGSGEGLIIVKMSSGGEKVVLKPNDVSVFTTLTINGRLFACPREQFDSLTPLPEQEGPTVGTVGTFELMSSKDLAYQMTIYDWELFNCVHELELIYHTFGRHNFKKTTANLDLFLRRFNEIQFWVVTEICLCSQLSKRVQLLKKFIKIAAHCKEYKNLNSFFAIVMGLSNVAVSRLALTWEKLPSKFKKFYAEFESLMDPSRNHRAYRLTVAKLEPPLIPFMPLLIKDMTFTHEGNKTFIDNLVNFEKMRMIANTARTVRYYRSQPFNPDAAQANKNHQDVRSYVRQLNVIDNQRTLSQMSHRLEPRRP
Assay [8] has as its target Cytochrome P450 2D6 (Homo sapiens) (UniProt P10635). Briefly: Cytochrome P450 family 2 subfamily D member 6 (CYP2D6) small molecule antagonists: luciferase biochemical (cell-free) qHTS assay (AID 1645840; active = well fitted curve in the direction sought with a large enough effect in the repeat runs; an effect the other way counts as inactive or inconclusive; note: % is set by controls: 0 for no effect and ±100 for the full control effect; nearly all actives have a fitted effect of over 55% in size). An outline of the steps:
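P450-Glo luminescent screen: recombinant CYP2D6 enzyme–proluciferin substrate mix preincubated with compound 10 min at room temperature, then NADPH regeneration added for 1 h at room temperature. Detection reagent added for 20 min; luciferin light read as relative luminescence units.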

Results filed as inconclusive are left out. Activity calls are given as the source filed them. Unless noted, calls come from the whole dose curve; as a rule, active = well fitted curve in the direction sought with a large enough effect; inconclusive = small, poorly fitted or top-dose-only effect, or another doubt; inactive = no such curve, though single readings can be large; an effect the other way counts as inactive or inconclusive.

Sequence of Luciferin 4-monooxygenase (Photinus pyralis) (P08659 whole entry, looked up): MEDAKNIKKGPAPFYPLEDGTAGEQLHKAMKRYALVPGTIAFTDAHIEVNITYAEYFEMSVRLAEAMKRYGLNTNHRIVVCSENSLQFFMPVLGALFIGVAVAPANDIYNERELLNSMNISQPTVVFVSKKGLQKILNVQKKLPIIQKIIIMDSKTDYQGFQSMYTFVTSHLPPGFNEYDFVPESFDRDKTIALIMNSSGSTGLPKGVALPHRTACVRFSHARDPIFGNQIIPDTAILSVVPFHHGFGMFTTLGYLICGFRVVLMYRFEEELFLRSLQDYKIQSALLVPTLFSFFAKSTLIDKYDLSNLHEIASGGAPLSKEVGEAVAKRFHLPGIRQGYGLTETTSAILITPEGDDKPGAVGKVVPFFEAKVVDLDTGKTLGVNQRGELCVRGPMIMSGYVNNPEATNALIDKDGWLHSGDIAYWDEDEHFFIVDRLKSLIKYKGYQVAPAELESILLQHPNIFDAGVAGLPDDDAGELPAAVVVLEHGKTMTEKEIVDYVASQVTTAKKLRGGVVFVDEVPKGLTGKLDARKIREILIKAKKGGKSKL
Sequence of Cytochrome P450 2D6 (Homo sapiens) (P10635 whole entry, looked up): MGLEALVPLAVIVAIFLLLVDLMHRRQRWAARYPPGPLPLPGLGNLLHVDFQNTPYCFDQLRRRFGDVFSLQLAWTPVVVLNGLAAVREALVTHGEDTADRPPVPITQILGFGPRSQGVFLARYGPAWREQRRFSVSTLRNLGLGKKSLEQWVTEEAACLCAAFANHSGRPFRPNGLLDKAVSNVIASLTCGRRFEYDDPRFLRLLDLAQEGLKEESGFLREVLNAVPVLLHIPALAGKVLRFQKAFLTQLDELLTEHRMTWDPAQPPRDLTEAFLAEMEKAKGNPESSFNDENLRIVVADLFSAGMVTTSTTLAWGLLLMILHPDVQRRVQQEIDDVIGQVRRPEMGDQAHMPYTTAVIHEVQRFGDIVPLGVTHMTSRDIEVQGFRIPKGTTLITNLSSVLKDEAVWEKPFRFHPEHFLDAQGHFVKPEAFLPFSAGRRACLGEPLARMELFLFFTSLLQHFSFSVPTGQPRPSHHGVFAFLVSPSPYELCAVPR

`CC(=O)[C@H]1CC[C@H]2C3CC=C4C[C@@H](O)CC[C@]4(C)C3CC[C@]12C` (stereo partly specified): the Potency entry (in assay [1]; in assay [3]; in assay [4]; in the assay on AA1029; in the assay on CP192; in the assay with CP211) was “inactive” in each case. The Potency result in the assay on CP260, in the assay with CP297, with CP315, with FAB9, with ICS and in the assay with JCK was “inactive” throughout. In addition, the Potency result in the assay on N140, with PC15 and in the assay with TAB165 was “inactive” each time. Besides, the compound was classed as inactive in [2].

Take `C/C=C1\C2C=C(C)CC1(N)c1ccc(=O)[nH]c1C2` (stereo unspecified): the Potency entry (in [1]; in assay [4]; with AA1029; in the assay on CP211; with CP260; with CP315) was “inactive” each time. Further, the Potency entry with FAB9, in the assay on ICS, with JCK, in the assay with N140, in the assay with PC15 and in the assay on TAB165 was “inactive” in each case. The call in assay [2] was inactive.

Regarding `OC[C@H]1OC([S-])[C@H](O)[C@@H](O)[C@H]1O.[Au+]` (stereo partly specified), the remaining parasite growth % (stronger effect = lower value) in assay [5] amounted to 86.3%.

Regarding `COc1ccccc1N1CCN(C[C@@H](O)COc2cccc3ccccc23)CC1`, the call in assay [6] and in [7] was inactive.

As to `CN1[C@@H]2CC(OC(=O)[C@H](CO)c3ccccc3)C[C@@H]1[C@H]1O[C@H]12` (stereo partly specified), the compound was classed as inactive in [6] and in [7].

As for `CN(CC[C@@H](Oc1ccc(-c2ccccc2)cc1)c1ccc(F)cc1)CC(=O)O`, in [8], the Potency result was “inactive”.

Regarding `CC(C)c1cccc(O)c(=O)c1`, the Potency entry in [8] is “inactive”.
